Structures can show the parent of a compound that is named as a salt. ± gives the standard deviation of the averaged measurements.
The compounds below were run against PARP1 L713F-nLuc biosensor (HCT116) (UniProt P09874) (assay: PARP1 L713F-nLuc/akaLuc ratio relative to DMSO control (biosensor stabilization) (fold change); higher = more PARP1 biosensor stabilization (target engagement / stabilizer), active = hit call of the paper). Conditions: stock concentration (mM; final µM = stock mM x 1): 10; 24 h;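 active = log2 fold change beyond 2 SD from the library mean after excluding viability outliers; inactive = within 2 SD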.
PARP1 L713F-nLuc biosensor (HCT116), sequence (P09874 whole entry L713F, looked up): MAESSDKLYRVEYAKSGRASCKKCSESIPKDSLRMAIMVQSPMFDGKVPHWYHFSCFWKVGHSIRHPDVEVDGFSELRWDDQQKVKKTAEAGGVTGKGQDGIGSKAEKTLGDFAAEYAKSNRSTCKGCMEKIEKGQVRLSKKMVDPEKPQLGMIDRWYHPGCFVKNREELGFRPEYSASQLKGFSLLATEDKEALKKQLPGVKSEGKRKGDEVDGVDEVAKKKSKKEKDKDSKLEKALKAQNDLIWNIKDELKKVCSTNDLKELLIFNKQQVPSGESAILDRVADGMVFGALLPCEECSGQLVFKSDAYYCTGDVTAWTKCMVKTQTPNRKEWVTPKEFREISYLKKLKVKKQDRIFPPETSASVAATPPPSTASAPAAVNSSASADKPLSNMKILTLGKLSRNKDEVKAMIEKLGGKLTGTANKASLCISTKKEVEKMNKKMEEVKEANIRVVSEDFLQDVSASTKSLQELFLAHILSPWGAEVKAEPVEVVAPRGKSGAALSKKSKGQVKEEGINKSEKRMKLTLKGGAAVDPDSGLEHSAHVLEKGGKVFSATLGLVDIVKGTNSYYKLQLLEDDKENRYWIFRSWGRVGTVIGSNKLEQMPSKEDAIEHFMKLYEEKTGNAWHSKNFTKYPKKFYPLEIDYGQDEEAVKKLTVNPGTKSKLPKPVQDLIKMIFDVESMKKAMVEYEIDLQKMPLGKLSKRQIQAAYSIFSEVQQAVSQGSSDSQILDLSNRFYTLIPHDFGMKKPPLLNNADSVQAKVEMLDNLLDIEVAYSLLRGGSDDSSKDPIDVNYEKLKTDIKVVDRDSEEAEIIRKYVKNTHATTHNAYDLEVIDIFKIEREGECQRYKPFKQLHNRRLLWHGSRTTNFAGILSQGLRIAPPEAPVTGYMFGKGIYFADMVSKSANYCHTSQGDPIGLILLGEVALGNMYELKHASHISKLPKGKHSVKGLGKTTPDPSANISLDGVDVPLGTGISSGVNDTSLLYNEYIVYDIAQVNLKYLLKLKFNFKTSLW

| SMILES | PARP1 L713F-nLuc/akaLuc ratio |
| --- | --- |
| O=[N+]([O-])c1c(Nc2cc(F)cc(Cl)c2)ccc2nonc12 | 1.45 (inactive) |
| C=CC(=O)Nc1cc(Nc2nccc(-c3cn(C)c4ccccc34)n2)c(OC)cc1N(C)CCN(C)C [Osimertinib (AZD9291)] | 0.371 (inactive) |
| CN[C@@H](C)C(=O)N[C@H]1CN(C(=O)CC(C)C)CC[C@H]2CC[C@@H](C(=O)NC(c3ccccc3)c3ccccc3)N2C1=O | 0.738 (inactive) |
| CN(C)CCCCCCNC(=O)c1cccc(-c2cc(O)c3ncccc3c2)c1 | 0.363 (inactive) |
| N#Cc1cc(F)cc(Oc2ccc(S(=O)(=O)C(F)F)c3c2CC(F)(F)C3O)c1 (racemic) | 0.759 (inactive) |
| Cc1cc([C@@H](C)Nc2ccccc2C(=O)O)c2nc(N3CCOCC3)cc(=O)n2c1 | 0.617 (inactive) |
| O=c1[nH]c(=O)n([C@H]2C[C@H](O)[C@@H](CO)O2)cc1C(F)(F)F [Trifluridine] | 0.548 (inactive) |
| CCOC(=O)CCNc1cc(N2CCc3ccccc3CC2)nc(-c2ccccn2)n1 | 0.586 (inactive) |
| Cc1nc(N)sc1-c1ccnc(Nc2ccc(N3CCOCC3)cc2)n1 | 0.726 (inactive) |
| CCS(=O)(=O)N1CC(CC#N)(n2cc(-c3ncnc4[nH]ccc34)cn2)C1 [Baricitinib] | 0.881 (inactive) |
| Cc1[nH]nc(C(F)(F)F)c1Cc1sc2c(c1C(=O)N1C[C@](C)(O)CO1)c(=O)n(C)c(=O)n2C(C)C | 0.93 (inactive) |
| Cc1ccc(NC(=O)c2ccc(CN3CC[C@H](N(C)C)C3)c(C(F)(F)F)c2)cc1Nc1nccc(-c2cncnc2)n1 [Bafetinib (INNO-406)] | 0.726 (inactive) |
| Cc1cc(-c2nc(-c3ccc(OC(F)(F)F)cc3)no2)nn1Cc1ccnc(N2CCN(C3CC3)CC2)c1 | 0.46 ± 0.17 |
| CCc1cccc(CC)c1NC(=O)N1Cc2[nH]nc(NC(=O)c3ccc(N4CCN(C)CC4)cc3)c2C1 | 0.92 (inactive) |
| CCN(CCO)CCCOc1ccc2c(Nc3cc(CC(=O)Nc4cccc(F)c4)[nH]n3)ncnc2c1 [Barasertib-HQPA] | 0.878 (inactive) |
| CC1=C(/C=C/C(C)=C/C=C/C(C)=C/C(=O)O)C(C)(C)CCC1 [Tretinoin] | 0.599 (inactive) |
| Cc1cn(-c2cc(NC(=O)c3ccc(C)c(Nc4nccc(-c5cnccn5)n4)c3)cc(C(F)(F)F)c2)cn1 [Radotinib] | 0.904 (inactive) |
| COc1cc(Nc2ncc3c(n2)-c2ccc(Cl)cc2C(c2c(F)cccc2OC)=NC3)ccc1C(=O)O [Alisertib (MLN8237)] | 1.12 (inactive) |
| C[C@@H](Oc1cc(-n2cnc3ccc(CN4CCN(C)CC4)cc32)sc1C(N)=O)c1ccccc1C(F)(F)F | 0.601 (inactive) |

| SMILES | PARP1 L713F-nLuc/akaLuc ratio |
| --- | --- |
| O=C1CN2Cc3c(ccc(Cl)c3Cl)N=C2N1 [Anagrelide HCl] | 0.856 (inactive) |
| COc1cc2ncnc(Nc3cc(Br)c(O)c(Br)c3)c2cc1OC | 1.37 (inactive) |
| COc1ccc2c(Oc3ccc4c(C(=O)Nc5ccccc5N)cccc4c3)ccnc2c1 [Chiauranib] | 0.819 (inactive) |
| COc1nc(Nc2cc(S(C)(=O)=O)ccc2N[C@@H](c2cccc3c2OC(F)(F)O3)c2ncccc2Cl)nc(N2CCNCC2)n1 | 0.707 (inactive) |
| Cn1cc(C2=C(c3cn(CCCSC(=N)N)c4ccccc34)C(=O)NC2=O)c2ccccc21 [Ro 31-8220 (mesylate)] | 1.62 (inactive) |
| CCCCOc1ccc(CC(=O)NO)cc1 [Bufexamac] | 1.03 (inactive) |
| Nc1cccc(Nc2ncc(-c3ccc(Cl)cc3)o2)c1 | 0.952 (inactive) |
| CCN(C(=O)CO)[C@H]1CN(/C(=N\C#N)Nc2cccc(OC(F)F)c2)N=C1c1ccc(Cl)c(Cl)c1 | 1.37 (inactive) |
| COc1c(CN)cc(CN)cc1OCCCN1Cc2ccccc2C1 [MS31 (trihydrochloride)] | 0.851 (inactive) |
| Cc1cc(C)c(CN2CCc3c(Cl)cc(-c4c(C)noc4C)c(Cl)c3C2=O)c(=O)[nH]1 | 0.881 (inactive) |
| COC(=O)c1ccc(N2CCN(C)CC2)c(NC(=O)c2cccc(OC)c2)c1 | 0.856 (inactive) |
| Cc1cc(-c2ncc(CC(=O)Nc3ccc(-c4cnccn4)cn3)cc2C)ccn1 | 1.03 (inactive) |
| Cc1ncc(F)c(Nc2n[nH]c3c2CN(C(=O)N2C[C@@H](C)N(CC4CCOCC4)C[C@@H]2C)C3(C)C)n1 | 1.25 (inactive) |
| Cc1cc(Nc2ccc(NC(=O)c3ccc(Nc4ccnc5ccccc45)cc3)cc2)nc(N)n1 | 1.38 (inactive) |
| CC(C)(O)c1ccc(-c2nc3c(F)cc(F)cc3c(=O)[nH]2)cc1 [Tankyrase-IN-2] | 2.95 (active) |
| O=C(O)Cn1nnc(-c2ccc(CN(CCCCOc3ccc(CN4CCCC4)cc3)CCc3ccccc3)cc2)n1 | 1.04 (inactive) |
| CCN(CCN(C)C)C(=O)CNCc1cc(C(N)=O)ccn1 [KDOAM-25 (citrate)] | 1.15 (inactive) |
| CC(=O)N1CCC(Nc2cc(C(=O)NC[C@H](O)CN3CCc4ccccc4C3)ncn2)CC1 | 0.707 (inactive) |
| NC(=O)NO [Hydroxyurea] | 0.953 (inactive) |

Source: the supplement of paper PMC11624193, “Coupling cellular drug-target engagement to downstream pharmacology with CeTEAM” (Nature Communications, 2024)
